# MPTP inh: mitochondrial permeability transition pore inhibitors, primary screen, biochemical, isolated mouse mitochondria, absorbance | Ca2+ swelling absorbance, 30 min | inhibition, % at 10 µM | 360,000 tested, 1.4% active | AID 602449, 2012;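 active means inhibition of 50% or more, scaled per plate between neutral and stimulator controls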;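 further: 0% = DMSO wells given calcium and 100% = 1 mM EGTA wells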
# Mdm2 MdmX PPI: inhibitors of human Mdm2-MdmX association, primary screen, cell-based, luminescence, split luciferase, SaOS-2, uHTS. SaOS-2 split-luciferase Mdm2/MdmX complementation. AID 485346, 2010. Protein Mdm4 (Homo sapiens) + E3 ubiquitin-protein ligase Mdm2 (Homo sapiens), …. inhibition, % at 8 µM. 330,000 tested, 3% active;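 active means inhibition of at least 50% at 8 µM in the primary screen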
# Target sequence (O15151 whole entry, looked up): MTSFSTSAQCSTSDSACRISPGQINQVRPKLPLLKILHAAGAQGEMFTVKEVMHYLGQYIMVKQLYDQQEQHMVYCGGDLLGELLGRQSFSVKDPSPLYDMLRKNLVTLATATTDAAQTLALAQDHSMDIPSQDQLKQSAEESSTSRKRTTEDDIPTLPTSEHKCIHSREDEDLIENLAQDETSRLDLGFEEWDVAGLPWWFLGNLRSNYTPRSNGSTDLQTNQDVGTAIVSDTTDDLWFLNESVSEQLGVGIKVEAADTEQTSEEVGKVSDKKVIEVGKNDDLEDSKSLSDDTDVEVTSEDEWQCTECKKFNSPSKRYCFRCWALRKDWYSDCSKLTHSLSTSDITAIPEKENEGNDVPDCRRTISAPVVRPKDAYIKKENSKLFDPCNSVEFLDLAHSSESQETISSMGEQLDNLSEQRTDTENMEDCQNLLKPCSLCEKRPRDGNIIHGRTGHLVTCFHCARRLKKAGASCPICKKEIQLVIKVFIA
# Target sequence (Q00987 whole entry, looked up): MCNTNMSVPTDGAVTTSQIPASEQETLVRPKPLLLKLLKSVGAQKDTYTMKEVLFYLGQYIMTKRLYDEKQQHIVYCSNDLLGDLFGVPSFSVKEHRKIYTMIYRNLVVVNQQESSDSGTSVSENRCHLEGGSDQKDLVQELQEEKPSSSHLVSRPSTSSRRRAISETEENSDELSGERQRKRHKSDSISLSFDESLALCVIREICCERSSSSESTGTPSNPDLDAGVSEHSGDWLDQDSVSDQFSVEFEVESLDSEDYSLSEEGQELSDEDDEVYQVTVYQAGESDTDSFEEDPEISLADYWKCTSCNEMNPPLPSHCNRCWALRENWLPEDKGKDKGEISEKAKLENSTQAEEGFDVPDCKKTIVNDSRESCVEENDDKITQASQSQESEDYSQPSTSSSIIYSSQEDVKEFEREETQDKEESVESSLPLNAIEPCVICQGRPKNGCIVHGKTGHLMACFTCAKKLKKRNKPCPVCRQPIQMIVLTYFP
# Gli-Sufu block: Gli-Sufu pathway antagonists, primary screen, luciferase luminescence, Sufu-KO-LIGHT cells, uHTS; 340,000 tested, 0.74% active; Sufu-KO-LIGHT fibroblasts, Gli luciferase reporter luminescence; AID 588413, 2011; inhibition, % at 5 µM;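 active means inhibition above about 55%, limit read from the data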;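 further: 0% = DMSO-treated cells and 100% = wells with medium but no cells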
# NR3A LBD binder: binders of NR3A ligand-binding domain, primary screen, biophysical, differential scanning fluorimetry, uHTS. NR3A LBD differential scanning fluorimetry, Tm shift; 0% = protein alone, 100% = glycine-bound protein. Tm shift relative to glycine control, % at 25 µM. 340,000 tested, 2.5% active. Glutamate receptor ionotropic, NMDA 3A (GRIN3A) ligand-binding domain. AID 1259313, 2017;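 active means melting temperature shift of at least 10% of the positive control shift, at one fixed dose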
# CSC inhib: cancer stem cell viability inhibitors, primary screen, luminescence; cancer stem cell-like cells viability; inhibition, % at 7.5 µM; 300,000 tested, 1.1% active; AID 2717, 2010; in the data active means inhibition above about 75%; tested in HMLE shEcad cells
# Beta cell apopt: inhibitors of cytokine-induced beta cell apoptosis, primary screen, luminescence; INS-1E cytokine-induced death, ATP luminescence, 48 h; percent of positive-control rescue, neutral wells zero; protection from apoptosis, % (no concentration beside the values); 300,000 tested, 0.8% active; AID 435005, 2010;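 active means Every replicate reaches about 75%, or at least half do and their mean reaches it too, limit read from the data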;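 further: 0% = cytokine-treated negative control wells and 100% = positive control rescue; higher means more ATP so stronger rescue from cytokine killing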
# Mdm2-MdmX conf: Mdm2-MdmX complex disruptors, retested hits, confirmation, luminescence, single concentration; shares compounds with Mdm2 MdmX PPI; Mdm2-MdmX binding, luminescent assay; inhibition, % at 8 µM; 10,000 tested, 55% active; in the data active means inhibition above about 40%
# FLuc counter: full-length luciferase signal inhibition, confirmation, counter-screen for Mdm2/MdmX interaction inhibitor project, cell-based, single concentration, SaOS-2 | shares compounds with Mdm2 MdmX PPI | SaOS-2 full-length luciferase counterscreen, luminescence | inhibition, % at 8 µM | 6,200 tested, 77% active;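 active means mean inhibition at 8 µM reaching about 37%, which flags the compound as non-specific, limit read from the data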;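 further: p53-null SaOS-2 cells with luciferase driven by a doxycycline-inducible promoter; compound on cells about two nights before reading with doxycycline added after day one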
# The depositor's hits bear a star; ? = inconclusive; . = not tested or not shown. Compounds with a hit are over-represented: about 6.6% of the library has one in this group of screens.
SMILES,MPTP inh,Mdm2 MdmX PPI,Gli-Sufu block,NR3A LBD binder,CSC inhib,Beta cell apopt,Mdm2-MdmX conf,FLuc counter
COc1cc(C(=O)NCC(=O)N/N=C/c2ccccn2)cc(OC)c1OC,0,-20,-4,-1,6,0,.,.
COc1ccc(NC(C)C(=O)N/N=C/c2c(O)ccc3ccccc23)cc1 (stereo not given),1,65*,14,0,7,64,56*,39*
C/C(=N\NC(=O)c1cc(-c2cccc(OC(C)C)c2)nc2ccccc12)c1cccnc1,-1,22,-31,1,-3,2,.,.
Cc1cnc(C(=O)OCC(=O)NC(C)c2ccccc2)cn1 (stereo not given),-1,3,-3,1,-15,-4,.,.
Cc1c(-c2ccccc2)oc2c(C(=O)N3CCN(c4ccc([N+](=O)[O-])cc4)CC3)cccc2c1=O,-20,67*,-2,-25,.,0,77*,51*
O=C(Nc1cccc(-c2nc3ccccc3o2)c1)c1ccc(N2C(=O)C3C4C=CC(C4)C3C2=O)cc1 (stereo not given),-21,59*,-3,1,-2,4,21,.
CCOC(=O)/C=c1\s/c(=C\c2c(OC)ccc3ccccc23)c(=O)n1CC(=O)NCC1CCCO1 (stereo not given),0,63*,12,2,57,32,65*,77*
CCN(CC)CCNC(=O)c1ccc(NC(=O)c2ccc(COc3ccccc3)cc2)cc1,-2,83*,12,-2,-6,1,34,.
Cc1nc(NC(=O)c2ccc(-c3cc4ccccc4oc3=O)cc2)ccc1Br,0,76*,-10,1,12,11,29,77*
Cc1ccc(NC(=O)Cn2ncc(Cl)c(Cl)c2=O)cc1S(=O)(=O)N1CCCCC1,-2,100*,-5,-4,.,-1,85*,54*
CCC(C)CN1C(=O)CN(S(C)(=O)=O)CC1(C)C(=O)NC(C)C (stereo not given),-1,.,.,.,.,.,.,.
COc1cc(C(N)=O)cc(Br)c1OC,-2,59*,-14,0,-2,-3,2,.
CC(=O)c1ccc(NC(=O)Cn2cnc(S(=O)(=O)N3CCc4ccccc43)c2)cc1,1,37,4,2,-16,0,.,.
CCC(=O)Nc1nnc(SCC(=O)c2ccc3c(c2)Cc2ccccc2-3)s1,4,55*,-4,11*,18,.,5,.
Cc1[nH]c2c(ccc3ccccc32)c1C1C(CCN)C1(C)C (stereo not given),-1,61*,9,-3,62,?,40*,77*
COc1ccc(NS(=O)(=O)c2cccc3ccccc23)cc1,4,20,-2,0,40,1,.,.
CC(NC(=O)/C(C#N)=C1\N=C(NC(=O)c2ccco2)c2ccccc21)c1ccccc1 (stereo not given),4,67*,28,-7,19,0,12,.
N#Cc1c(N)nc(SCC(=O)NCCc2ccccc2)c(C#N)c1-c1cccs1,3,63*,3,-10,6,-3,15,.
CCCc1cc(=O)[nH]c(SCC(=O)Nc2sccc2C#N)n1,0,20,-2,-1,.,.,.,.
CCOC(=O)/C=c1\s/c(=C\c2ccc(C(=O)OC)cc2)c(=O)n1CC(=O)Nc1ccccc1,6,62*,-5,-4,2,0,15,.
CCCCn1c(N)c(N(CCOC)C(=O)c2ccc(C)c(S(=O)(=O)N3CCCCC3)c2)c(=O)[nH]c1=O,-2,23,2,1,-16,-7,.,.
CC(C)(C)c1ccc(CN2N=C(/C=C/c3ccccc3)CCC2=O)cc1,2,-11,-10,1,4,.,.,.
Cc1ccc(C(=O)N/C(=C\c2ccco2)C(=O)N2CCOCC2)cc1C,0,-1,7,1,12,-8,.,.
CC(=O)OCCCNc1cc(Sc2ccc(C)cc2)c2nonc2c1[N+](=O)[O-],8,54*,1,2,12,-21,59*,68*
CCCCCN(C(=O)CCC(=O)OC(C)C(=O)Nc1ccccc1C)c1c(N)n(CCCC)c(=O)[nH]c1=O (stereo not given),1,.,.,.,.,.,.,.
SMILES,MPTP inh,Mdm2 MdmX PPI,Gli-Sufu block,NR3A LBD binder,CSC inhib,Beta cell apopt,Mdm2-MdmX conf,FLuc counter
O=C(CSc1nc2c(sc3ccccc32)c(=O)n1CCCN1CCCC1)NCc1ccccc1,-4,54*,-7,-6,.,.,31,.
Cc1cc(C)c(N2C(=O)C3C4CC(=O)C(c5ccccc54)C3C2=O)c(C)c1 (stereo not given),1,13,3,1,-7,2,.,.
O=C(Nc1ccn(CCCNCC2CCCCC2)c(=O)n1)OCc1ccccc1,-1,.,.,.,.,.,.,.
N#CC(=C=[N-])c1nc2ccccc2nc1-[n+]1cccc(NC(=O)c2cccs2)c1,1,21,10,-1,11,6,.,.
CCOC(=O)Cc1csc(N/N=C/c2ccc(Cl)cc2)n1,-1,-16,-17,-11,10,-4,.,.
O=C(CSc1nc(C(F)(F)F)cc(=O)[nH]1)N1CCCC1,-1,2,1,0,.,-6,.,.
Cc1ccc(N2CC(C(=O)Nc3cc(C)on3)CC2=O)cc1 (stereo not given),0,-4,17,.,-10,-7,.,.
COc1ccc(OC)c(NC(=O)c2cc(OC(C)=O)cc(C(=O)Nc3cc(OC)ccc3OC)c2)c1,1,56*,.,-3,0,18,13,.
COCCN1C(=O)N[C@@H](c2ccccc2)[C@H](C(=O)OC)[C@H]1C,-2,1,-6,2,1,1,.,.
COc1ccc(/C=N/n2cnc3c([nH]c4ccc(F)cc43)c2=O)cc1CN1CCCC1,-1,100*,14,1,36,6,57*,51*
Cc1ccc(C)c(CN2C(=O)c3ccccc3S(=O)c3ccc(C(=O)NCCCN4CCCC4)cc32)c1 (stereo not given),-3,51*,36,-3,10,2,16,.
Cc1c([N+](=O)[O-])c2ccc(O)cc2n1-c1ccccc1,2,66*,-9,-2,-11,-16,65*,19
Cc1ccc(S(=O)(=O)NN2C(=O)c3ccccc3NC2c2ccco2)cc1 (stereo not given),-1,-5,4,0,.,-3,.,.
